# Experimental data reported in paper PMC7862700, “An all-to-all approach to the identification of sequence-specific readers for epigenetic DNA modifications on cytosine”.
# Key:
# Experiment in all cases: DAPPL (digital affinity profiling via proximity ligation, sequencing); 10 mM Tris-HCl pH 7.5, 50 mM NaCl, 1 mM DTT, 4% glycerol, room temperature, 30 min; GST-TFs on glutathione beads, 16-mer random dsDNA library, 0.1% formaldehyde crosslink after washing; high values mean tight binding
# FLI1 = target: T1, FLI1 (Homo sapiens, UniProt Q01543 1-452); settings: protein: recombinant; tags: N-terminal GST; dsDNA, one strand shown
# T1 sequence: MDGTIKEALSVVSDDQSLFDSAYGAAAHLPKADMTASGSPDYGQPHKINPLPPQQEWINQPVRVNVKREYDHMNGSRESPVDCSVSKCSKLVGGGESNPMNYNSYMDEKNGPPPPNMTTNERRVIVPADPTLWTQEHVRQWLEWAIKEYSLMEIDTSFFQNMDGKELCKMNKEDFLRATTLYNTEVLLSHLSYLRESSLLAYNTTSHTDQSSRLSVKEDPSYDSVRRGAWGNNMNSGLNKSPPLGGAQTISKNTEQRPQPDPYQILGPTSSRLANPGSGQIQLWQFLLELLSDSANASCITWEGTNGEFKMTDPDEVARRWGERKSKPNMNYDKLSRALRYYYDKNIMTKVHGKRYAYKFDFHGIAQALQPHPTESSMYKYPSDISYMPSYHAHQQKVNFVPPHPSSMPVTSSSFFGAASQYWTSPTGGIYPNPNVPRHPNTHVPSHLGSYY
# How it was run: (§1)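 After expression in yeast as GST fusions, human transcription factors were bound to glutathione beads, DNA-barcoded and mixed with a tag-only sample. The pools were incubated with 200 nmole of a 16-mer random double-stranded DNA library in Tris/NaCl/DTT/glycerol buffer (30 min, room temperature), washed and crosslinked with 0.1% formaldehyde. Proximity ligation with BsaI/T4 ligase ran for 1 h at 37 °C, before PCR amplification and sequencing on an Illumina NextSeq500. Binding signal is a hexamer's read frequency for a factor divided by its frequency for the tag-only sample.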
# ELK1 = target: T2, ELK1 (Homo sapiens, UniProt P19419 1-428); settings: protein: recombinant; tags: N-terminal GST; dsDNA, one strand shown
# T2 sequence: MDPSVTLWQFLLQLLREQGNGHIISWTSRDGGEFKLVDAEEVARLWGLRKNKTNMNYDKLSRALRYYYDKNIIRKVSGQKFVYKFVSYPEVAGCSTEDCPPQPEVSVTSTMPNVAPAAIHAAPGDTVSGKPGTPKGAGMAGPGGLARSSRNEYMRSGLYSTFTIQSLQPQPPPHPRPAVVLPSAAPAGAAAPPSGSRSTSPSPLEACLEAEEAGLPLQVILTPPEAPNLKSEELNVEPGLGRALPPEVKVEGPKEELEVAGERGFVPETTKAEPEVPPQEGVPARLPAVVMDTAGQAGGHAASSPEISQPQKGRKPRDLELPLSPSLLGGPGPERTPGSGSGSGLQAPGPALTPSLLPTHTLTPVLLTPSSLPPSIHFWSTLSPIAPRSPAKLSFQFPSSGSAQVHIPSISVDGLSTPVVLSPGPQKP
# How it was run: as §1
# GABPA = target: T3, GABPA (Homo sapiens, UniProt Q06546 1-454); settings: protein: recombinant; tags: N-terminal GST; dsDNA, one strand shown
# T3 sequence: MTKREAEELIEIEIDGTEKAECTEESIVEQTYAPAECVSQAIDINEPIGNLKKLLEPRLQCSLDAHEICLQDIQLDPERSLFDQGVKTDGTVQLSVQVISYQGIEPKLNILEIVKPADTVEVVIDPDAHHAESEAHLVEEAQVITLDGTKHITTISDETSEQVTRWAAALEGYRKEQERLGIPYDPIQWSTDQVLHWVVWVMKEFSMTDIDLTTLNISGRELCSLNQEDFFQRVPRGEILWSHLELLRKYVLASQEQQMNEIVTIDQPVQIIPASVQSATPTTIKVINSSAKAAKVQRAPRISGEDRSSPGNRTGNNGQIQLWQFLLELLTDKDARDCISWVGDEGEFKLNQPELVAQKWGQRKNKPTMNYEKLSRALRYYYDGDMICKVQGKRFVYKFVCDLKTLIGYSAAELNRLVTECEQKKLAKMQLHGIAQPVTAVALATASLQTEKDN
# How it was run: as §1
# ERG = target: T4, ERG (Homo sapiens, UniProt P11308 1-479); settings: protein: recombinant; tags: N-terminal GST; dsDNA, one strand shown
# T4 sequence: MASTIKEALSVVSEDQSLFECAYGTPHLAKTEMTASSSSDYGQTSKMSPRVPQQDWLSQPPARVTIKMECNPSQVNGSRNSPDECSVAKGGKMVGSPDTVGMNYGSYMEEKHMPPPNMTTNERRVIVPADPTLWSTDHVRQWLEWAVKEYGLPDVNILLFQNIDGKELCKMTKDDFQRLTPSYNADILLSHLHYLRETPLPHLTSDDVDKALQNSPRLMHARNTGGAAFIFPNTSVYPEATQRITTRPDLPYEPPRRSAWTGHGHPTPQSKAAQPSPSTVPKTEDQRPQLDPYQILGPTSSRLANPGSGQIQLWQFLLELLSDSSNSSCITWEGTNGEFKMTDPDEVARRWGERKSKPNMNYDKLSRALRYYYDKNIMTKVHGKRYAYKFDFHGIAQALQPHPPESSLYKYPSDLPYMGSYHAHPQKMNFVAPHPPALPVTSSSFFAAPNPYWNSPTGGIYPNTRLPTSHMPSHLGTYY
# How it was run: as §1
# ELF1 = ELF1 (Homo sapiens, UniProt P32519 1-619); settings: protein: recombinant; tags: N-terminal GST; dsDNA, one strand shown
# How it was run: as §1
# EHF = target: T5, EHF (Homo sapiens, UniProt Q9NZC4 1-300); settings: protein: recombinant; tags: N-terminal GST; dsDNA, one strand shown
# T5 sequence: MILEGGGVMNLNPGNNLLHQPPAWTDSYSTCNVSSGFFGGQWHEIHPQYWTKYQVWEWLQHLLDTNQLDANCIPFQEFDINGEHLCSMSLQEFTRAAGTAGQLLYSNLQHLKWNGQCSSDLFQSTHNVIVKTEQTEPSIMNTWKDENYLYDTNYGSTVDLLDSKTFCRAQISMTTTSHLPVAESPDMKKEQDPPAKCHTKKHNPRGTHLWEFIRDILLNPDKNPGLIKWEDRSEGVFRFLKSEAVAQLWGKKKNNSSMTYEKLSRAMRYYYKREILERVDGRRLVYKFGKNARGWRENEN
# How it was run: as §1
# SPI1 = SPI1 (Homo sapiens, UniProt P17947 1-270); settings: protein: recombinant; tags: N-terminal GST; dsDNA, one strand shown
# How it was run: as §1
# SPIB = SPIB (Homo sapiens, UniProt Q01892 1-262); settings: protein: recombinant; tags: N-terminal GST; dsDNA, one strand shown
# How it was run: as §1
# ELK3 = target: T6, ELK3 (Homo sapiens, UniProt P41970 1-407); settings: protein: recombinant; tags: N-terminal GST; dsDNA, one strand shown
# T6 sequence: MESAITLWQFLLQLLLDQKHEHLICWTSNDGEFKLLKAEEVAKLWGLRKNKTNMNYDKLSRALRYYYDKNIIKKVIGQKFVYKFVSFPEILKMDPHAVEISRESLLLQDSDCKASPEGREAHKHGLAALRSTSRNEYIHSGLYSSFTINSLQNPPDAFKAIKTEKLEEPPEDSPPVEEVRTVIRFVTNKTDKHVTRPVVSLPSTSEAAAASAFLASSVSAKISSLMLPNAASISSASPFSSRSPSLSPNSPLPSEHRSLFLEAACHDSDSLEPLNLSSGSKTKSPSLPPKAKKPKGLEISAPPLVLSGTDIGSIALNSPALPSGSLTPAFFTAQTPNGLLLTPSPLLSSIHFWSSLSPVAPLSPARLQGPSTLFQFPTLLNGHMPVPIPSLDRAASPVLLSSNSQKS
# How it was run: as §1
# FEV = target: T7, FEV (Homo sapiens, UniProt Q99581 1-238); settings: protein: recombinant; tags: N-terminal GST; dsDNA, one strand shown
# T7 sequence: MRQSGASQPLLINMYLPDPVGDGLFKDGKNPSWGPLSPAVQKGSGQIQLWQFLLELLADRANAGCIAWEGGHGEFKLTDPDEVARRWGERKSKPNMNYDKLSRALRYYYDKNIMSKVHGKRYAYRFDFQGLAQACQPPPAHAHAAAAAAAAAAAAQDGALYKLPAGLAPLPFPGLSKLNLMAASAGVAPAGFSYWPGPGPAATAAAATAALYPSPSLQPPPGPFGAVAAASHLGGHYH
# How it was run: as §1
# ETV5 = ETV5 (Homo sapiens, UniProt P41161 1-510); settings: protein: recombinant; tags: N-terminal GST; dsDNA, one strand shown
# How it was run: as §1
# HSF1 = HSF1 (Homo sapiens, UniProt Q00613 1-529); settings: protein: recombinant; tags: N-terminal GST; chain copies: 3; dsDNA, one strand shown
# How it was run: as §1
# SPIC = target: T8, SPIC (Homo sapiens, UniProt Q8N5J4 1-248); settings: protein: recombinant; tags: N-terminal GST; dsDNA, one strand shown
# T8 sequence: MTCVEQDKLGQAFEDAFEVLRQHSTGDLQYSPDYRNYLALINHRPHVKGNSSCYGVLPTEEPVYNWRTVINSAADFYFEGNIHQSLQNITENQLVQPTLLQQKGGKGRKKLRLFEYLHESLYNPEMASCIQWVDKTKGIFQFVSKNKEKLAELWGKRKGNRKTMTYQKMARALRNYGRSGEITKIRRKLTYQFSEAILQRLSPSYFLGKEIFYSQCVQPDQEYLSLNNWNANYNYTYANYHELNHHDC
# How it was run: as §1
# ELF4 = ELF4 (Homo sapiens, UniProt Q99607 1-663); settings: protein: recombinant; tags: N-terminal GST; dsDNA, one strand shown
# How it was run: as §1
# ELK4 = target: T9, ELK4 (Homo sapiens, UniProt P28324-2 1-405); settings: protein: recombinant; tags: N-terminal GST; dsDNA, one strand shown
# T9 sequence: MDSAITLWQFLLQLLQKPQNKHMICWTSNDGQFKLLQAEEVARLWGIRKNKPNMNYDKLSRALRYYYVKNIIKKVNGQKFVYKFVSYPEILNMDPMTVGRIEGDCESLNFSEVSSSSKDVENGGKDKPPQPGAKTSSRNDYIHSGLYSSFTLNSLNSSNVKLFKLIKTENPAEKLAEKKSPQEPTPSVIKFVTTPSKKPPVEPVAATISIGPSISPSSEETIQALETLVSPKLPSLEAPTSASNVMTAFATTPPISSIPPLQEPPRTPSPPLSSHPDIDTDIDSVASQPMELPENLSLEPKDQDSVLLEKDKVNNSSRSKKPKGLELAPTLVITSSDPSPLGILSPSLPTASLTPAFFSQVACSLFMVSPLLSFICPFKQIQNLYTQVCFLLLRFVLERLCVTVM
# How it was run: as §1
# ETV2 = target: T10, ETV2 (Homo sapiens, UniProt O00321 1-342); settings: protein: recombinant; tags: N-terminal GST; dsDNA, one strand shown
# T10 sequence: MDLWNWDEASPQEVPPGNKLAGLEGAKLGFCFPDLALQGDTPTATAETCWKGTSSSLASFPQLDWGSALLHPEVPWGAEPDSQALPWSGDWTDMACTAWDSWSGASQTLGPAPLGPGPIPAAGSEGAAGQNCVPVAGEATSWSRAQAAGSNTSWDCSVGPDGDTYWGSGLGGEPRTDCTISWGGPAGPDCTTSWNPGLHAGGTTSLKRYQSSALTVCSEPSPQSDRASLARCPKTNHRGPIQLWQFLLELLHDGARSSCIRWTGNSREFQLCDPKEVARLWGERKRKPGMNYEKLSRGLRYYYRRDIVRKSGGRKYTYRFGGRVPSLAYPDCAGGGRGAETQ
# How it was run: as §1
# ELF3 = target: T11, ELF3 (Homo sapiens, UniProt P78545 1-371); settings: protein: recombinant; tags: N-terminal GST; dsDNA, one strand shown
# T11 sequence: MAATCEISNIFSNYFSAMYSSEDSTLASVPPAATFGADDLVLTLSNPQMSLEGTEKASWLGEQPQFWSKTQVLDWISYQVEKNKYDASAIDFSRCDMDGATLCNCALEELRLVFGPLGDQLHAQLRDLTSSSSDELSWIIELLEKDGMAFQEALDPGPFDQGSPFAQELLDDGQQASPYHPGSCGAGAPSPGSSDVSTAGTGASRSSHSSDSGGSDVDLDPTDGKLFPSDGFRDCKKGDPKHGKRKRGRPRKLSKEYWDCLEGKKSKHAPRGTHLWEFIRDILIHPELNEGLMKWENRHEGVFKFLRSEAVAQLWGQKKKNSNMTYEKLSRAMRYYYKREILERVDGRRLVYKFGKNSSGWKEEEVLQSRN
# How it was run: as §1
# ETV1 = ETV1 (Homo sapiens, UniProt P50549 1-477); settings: protein: recombinant; tags: N-terminal GST; dsDNA, one strand shown
# How it was run: as §1
# ETV5, sequence (P41161 whole entry): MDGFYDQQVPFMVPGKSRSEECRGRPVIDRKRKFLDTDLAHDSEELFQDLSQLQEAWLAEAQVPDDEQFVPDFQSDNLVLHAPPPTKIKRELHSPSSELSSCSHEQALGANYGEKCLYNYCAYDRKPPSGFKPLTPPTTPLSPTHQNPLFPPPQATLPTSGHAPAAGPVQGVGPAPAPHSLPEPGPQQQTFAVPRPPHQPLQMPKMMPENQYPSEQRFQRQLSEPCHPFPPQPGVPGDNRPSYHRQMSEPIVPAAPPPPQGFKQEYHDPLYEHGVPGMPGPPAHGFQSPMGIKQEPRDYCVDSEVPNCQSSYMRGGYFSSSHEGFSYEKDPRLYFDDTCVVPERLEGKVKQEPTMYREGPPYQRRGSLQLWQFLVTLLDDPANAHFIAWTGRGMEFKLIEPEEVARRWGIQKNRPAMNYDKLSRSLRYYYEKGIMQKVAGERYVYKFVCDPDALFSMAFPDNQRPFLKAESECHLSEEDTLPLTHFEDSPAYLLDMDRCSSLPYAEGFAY
# SPIB, sequence (Q01892 whole entry): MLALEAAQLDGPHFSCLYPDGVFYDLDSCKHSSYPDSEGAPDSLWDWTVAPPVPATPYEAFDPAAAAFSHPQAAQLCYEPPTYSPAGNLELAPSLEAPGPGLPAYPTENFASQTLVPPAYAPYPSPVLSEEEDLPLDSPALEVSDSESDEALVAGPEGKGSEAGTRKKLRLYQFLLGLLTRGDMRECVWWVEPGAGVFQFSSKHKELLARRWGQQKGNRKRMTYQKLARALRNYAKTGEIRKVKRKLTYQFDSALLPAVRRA
# ELF4, sequence (Q99607 whole entry): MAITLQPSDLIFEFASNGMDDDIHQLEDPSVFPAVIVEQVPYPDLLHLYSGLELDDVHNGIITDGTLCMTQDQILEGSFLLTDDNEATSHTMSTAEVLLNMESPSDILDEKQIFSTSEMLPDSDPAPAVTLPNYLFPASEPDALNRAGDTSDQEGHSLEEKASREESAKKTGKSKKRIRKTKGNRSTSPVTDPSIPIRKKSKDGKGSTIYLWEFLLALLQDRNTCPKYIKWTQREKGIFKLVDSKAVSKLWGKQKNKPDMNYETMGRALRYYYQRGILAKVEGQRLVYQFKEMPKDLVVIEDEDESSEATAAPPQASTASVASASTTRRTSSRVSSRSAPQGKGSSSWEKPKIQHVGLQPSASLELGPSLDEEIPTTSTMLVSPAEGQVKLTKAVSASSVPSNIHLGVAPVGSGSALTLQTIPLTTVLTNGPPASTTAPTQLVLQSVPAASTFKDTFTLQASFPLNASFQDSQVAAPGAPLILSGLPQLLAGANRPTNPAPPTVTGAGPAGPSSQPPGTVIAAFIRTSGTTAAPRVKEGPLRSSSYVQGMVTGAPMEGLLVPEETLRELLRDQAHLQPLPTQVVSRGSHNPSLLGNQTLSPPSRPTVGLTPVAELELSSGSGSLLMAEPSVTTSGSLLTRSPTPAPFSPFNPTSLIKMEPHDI
# HSF1, sequence (Q00613 whole entry): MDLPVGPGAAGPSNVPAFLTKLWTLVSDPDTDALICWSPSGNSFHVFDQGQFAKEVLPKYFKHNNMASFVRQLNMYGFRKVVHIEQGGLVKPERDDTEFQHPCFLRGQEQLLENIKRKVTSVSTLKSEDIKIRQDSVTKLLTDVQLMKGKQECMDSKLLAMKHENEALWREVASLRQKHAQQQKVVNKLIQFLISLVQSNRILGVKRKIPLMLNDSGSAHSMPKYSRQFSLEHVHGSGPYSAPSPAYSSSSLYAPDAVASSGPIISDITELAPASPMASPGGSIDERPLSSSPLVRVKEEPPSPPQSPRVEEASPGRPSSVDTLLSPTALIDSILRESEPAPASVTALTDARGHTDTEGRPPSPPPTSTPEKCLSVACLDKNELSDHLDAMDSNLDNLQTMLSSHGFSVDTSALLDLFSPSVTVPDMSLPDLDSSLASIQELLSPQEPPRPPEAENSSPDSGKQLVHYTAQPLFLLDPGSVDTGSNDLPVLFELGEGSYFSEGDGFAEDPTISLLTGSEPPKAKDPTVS
# ETV1, sequence (P50549 whole entry): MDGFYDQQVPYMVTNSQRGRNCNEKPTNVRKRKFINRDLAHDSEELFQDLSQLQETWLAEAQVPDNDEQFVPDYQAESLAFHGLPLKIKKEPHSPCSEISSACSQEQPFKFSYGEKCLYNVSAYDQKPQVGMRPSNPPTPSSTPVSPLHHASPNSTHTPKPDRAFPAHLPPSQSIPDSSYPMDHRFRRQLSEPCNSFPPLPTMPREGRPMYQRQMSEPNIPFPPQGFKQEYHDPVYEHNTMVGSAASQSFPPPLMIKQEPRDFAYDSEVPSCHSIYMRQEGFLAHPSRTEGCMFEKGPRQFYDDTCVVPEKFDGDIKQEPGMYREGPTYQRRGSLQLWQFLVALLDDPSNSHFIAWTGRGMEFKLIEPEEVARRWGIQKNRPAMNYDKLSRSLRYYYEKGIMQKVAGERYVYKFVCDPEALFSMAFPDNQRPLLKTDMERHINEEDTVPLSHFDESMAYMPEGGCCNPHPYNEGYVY
# ELF1, sequence (P32519 whole entry): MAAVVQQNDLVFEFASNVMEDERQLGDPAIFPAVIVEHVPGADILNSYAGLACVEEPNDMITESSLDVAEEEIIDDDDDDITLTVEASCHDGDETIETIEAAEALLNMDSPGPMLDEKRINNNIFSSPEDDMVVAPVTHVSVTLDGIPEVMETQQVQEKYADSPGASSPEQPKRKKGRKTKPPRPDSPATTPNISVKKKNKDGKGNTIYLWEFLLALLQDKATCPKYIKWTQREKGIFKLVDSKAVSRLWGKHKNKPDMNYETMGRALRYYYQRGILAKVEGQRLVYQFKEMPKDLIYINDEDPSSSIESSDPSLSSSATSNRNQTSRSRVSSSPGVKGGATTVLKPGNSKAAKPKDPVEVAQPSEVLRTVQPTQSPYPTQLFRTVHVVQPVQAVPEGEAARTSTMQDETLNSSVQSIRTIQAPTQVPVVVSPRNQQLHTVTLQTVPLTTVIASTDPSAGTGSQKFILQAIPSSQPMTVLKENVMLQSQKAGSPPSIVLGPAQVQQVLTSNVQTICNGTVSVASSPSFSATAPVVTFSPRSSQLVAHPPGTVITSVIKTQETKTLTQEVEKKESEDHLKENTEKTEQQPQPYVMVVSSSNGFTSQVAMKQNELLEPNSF
sequence,measurement,setting,value
ATGGGC,binding signal,FLI1,"1.28 fold enrichment (6-mer frequency, TF over GST control)"
same,binding signal,ELK1,"1.29 fold enrichment (6-mer frequency, TF over GST control)"
same,binding signal,GABPA,"1.3 fold enrichment (6-mer frequency, TF over GST control)"
same,binding signal,ERG,"1.26 fold enrichment (6-mer frequency, TF over GST control)"
same,binding signal,ELF1,"1.27 fold enrichment (6-mer frequency, TF over GST control)"
same,binding signal,EHF,"1.32 fold enrichment (6-mer frequency, TF over GST control)"
same,binding signal,SPI1,"1.35 fold enrichment (6-mer frequency, TF over GST control)"
same,binding signal,SPIB,"1.3 fold enrichment (6-mer frequency, TF over GST control)"
same,binding signal,ELK3,"1.37 fold enrichment (6-mer frequency, TF over GST control)"
same,binding signal,FEV,"1.28 fold enrichment (6-mer frequency, TF over GST control)"
same,binding signal,ETV5,"1.25 fold enrichment (6-mer frequency, TF over GST control)"
same,binding signal,HSF1,"1.03 fold enrichment (6-mer frequency, TF over GST control)"
same,binding signal,SPIC,"1.35 fold enrichment (6-mer frequency, TF over GST control)"
same,binding signal,ELF4,"1.35 fold enrichment (6-mer frequency, TF over GST control)"
same,binding signal,ELK4,"1.49 fold enrichment (6-mer frequency, TF over GST control)"
same,binding signal,ETV2,"1.17 fold enrichment (6-mer frequency, TF over GST control)"
same,binding signal,ELF3,"1.24 fold enrichment (6-mer frequency, TF over GST control)"
same,binding signal,ETV1,"1.19 fold enrichment (6-mer frequency, TF over GST control)"
